# Rows were chosen to be rich in hits. Some 27% of all compounds tested hit in one or more screens of this group.
# CYP2C9 activ – human CYP2C9 activators, primary screen, biochemical, luminescence; activation factor at 5 µM; Cytochrome P450 2C9 (Homo sapiens), P11712; recombinant CYP2C9, luciferin-H conversion; hits give high values; factor 1 = untreated enzyme, 0 = blocked; actives 1.4% (n = 96,000);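 active = activation factor of 2 or more for CYP2C9 at a 5 µM dose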;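 note: 0 = sulfaphenazole-blocked wells and 1 = vehicle-only wells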
# CYP2C19 inh – blockers of cytochrome P450 2C19 activity – biochemical, luminescence, ADME assay, primary screen. CYP2C19 Supersomes, luciferin-H EGE luminescence, 30 min. inhibition, % at 5 µM. actives 21% (n = 96,000). P33261. AID 778, 2007;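 active = CYP2C19 inhibition above a set limit at 5 µM in the primary screen, cut at about 50% in these data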;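 note: plate controls were negative control wells for no effect and 2.5 mM tranylcypromine positive control for full effect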
# CYP2C19 activ – human CYP2C19 activators, primary screen, biochemical, luminescence; recombinant CYP2C19, luciferin-H EGE luminescence; hits give high values; 0 = fully inhibited enzyme, 1 = untreated enzyme; activation factor at 5 µM; 96,000 tested, under 10 active; AID 1025, 2008;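 active = activation factor of at least 2 at 5 µM in the primary screen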;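 note: 0 = wells with 2.5 mM tranylcypromine and 1 = vehicle-only wells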
# Cav32 inh – Cav3.2 calcium influx blockers – cell-based, Fluo-4 calcium fluorescence, FDSS, MLSMR library, primary screen | B-score at 10 µM | actives 4% (n = 100,000) | AID 449739, 2010 | Cav3.2-expressing cells; hits give low values;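 active = single-dose well whose peak fluorescence ratio is a statistical outlier from its plate by either plate-standardised score or position-corrected B-score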
# Pyk2 oligo antag – antagonists of Pyk2 self-association, primary screen, Q293 cells, FERM NanoBiT luminescence, HTS. Protein-tyrosine kinase 2-beta (Homo sapiens), Q14289. hits give low values. z-score (the deposit names both 25 µM and 10 µM). actives 0.83% (n = 99,000). AID 1347419, 2020;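 active = Z-score of -3 or lower, scaled per plate to the spread of control and sample wells; inactive = z-score above -3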;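 note: negative z-score means lost luminescence so less FERM oligomerization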
# CYP2C9 inhib – blockers of cytochrome P450 2C9 activity – biochemical, luminescence, ADME assay, primary screen; P11712; CYP2C9 Supersomes, luciferin-H conversion; inhibition, % at 5 µM; actives 20% (n = 96,000);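 active = blocking of liver enzyme CYP2C9 beyond about 50% at 5 µM, limit read from the data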
# An asterisk follows results filed as active; . = no result given.
SMILES,CYP2C9 activ,CYP2C19 inh,CYP2C19 activ,Cav32 inh,Pyk2 oligo antag,CYP2C9 inhib
CC(C)(C)NC(=O)C(c1ccsc1)N(CCc1ccccc1)C(=O)Cn1nnc2ccccc21 (configuration not stated),1.1,-6,1.1,-0.067,0.85,-13
COc1cc(-c2nnc(-c3ccc(S(=O)(=O)c4ccccc4)cc3)o2)cc(OC)c1OC,0.4,61*,0.4,0.94,-0.57,61*
Cc1ccsc1/C=N/N1CCN(C2c3ccccc3-c3ccccc32)CC1,0.1,29,0.7,-0.95,-0.89,88*
CC(C)(C)c1cc(Cc2ccccc2)[nH]n1,0.7,82*,0.2,0.075,-0.43,31
COc1ccc(-c2csc(N(CCCN3CCOCC3)C(=O)c3ccco3)n2)cc1,0.6,20,0.8,-1.6,0.29,41
CCN(CC)CCCNC(=O)C1c2ccccc2C(=O)N(C)C1c1ccc(OC)cc1 (configuration not stated),1,-8,1.1,-0.088,-0.31,-2
COc1ccc(S(=O)(=O)NCc2csc(C)n2)cc1,1.1,46,0.5,-1.6,-0.29,-7
CC(=O)Nc1ccc(S(=O)(=O)N2C3CCCC2CC(NC(=O)C2CCCCC2)C3)cc1 (configuration not stated),0.7,14,0.9,0.49,0.99,27
Cc1cc(C)n(CC(=O)Nc2ccccc2)n1,1.1,10,0.9,1.1,0.67,-6
CC(=O)c1ccc(NS(=O)(=O)Cc2ccc(Cl)cc2)cc1,0.2,74*,0.3,-0.064,0.53,77*
Cc1cc(C(=O)OC(C)C(=O)Nc2nc(-c3ccccc3)cs2)c(C)o1 (configuration not stated),0,89*,0.1,-2.5,-0.35,96*
O=C(c1cc(C2CC2)on1)N1CCN(C(c2ccccc2)c2ccccc2)CC1,0.8,-4,1,-0.23,.,16
Cc1ccc(Oc2ncc(CN3CC(C)OC(C)C3)s2)cc1 (configuration not stated),1.1,47,0.5,0.43,0.18,-8
Cc1cnnn1-c1ccc(C(=O)CCl)cc1,1.1,-26,1.3,0.78,0.09,-14
Cc1nnc(C)n1/N=C/c1cc(Br)cc(Br)c1O,0.9,-8,1.1,-9.6*,0.64,6
O=C(CCCc1ccccc1)NCc1cccnc1,0.6,91*,0.1,0.011,0.74,38
Cc1nc(SCC(=O)c2cccs2)c2oc3ccccc3c2n1,0.4,26,0.7,-2.4,-2.6,64*
CC1CCN(c2nc(-c3ccncc3)nc3ccccc23)CC1,0.2,93*,0.1,-1.9,-0.23,76*
N#CC1=C(N)N(c2ccc(Br)cc2)C2=C(C(=O)CCC2)C1c1cccnc1 (configuration not stated),0.5,21,0.8,.,-1.3,52*
CCOC(=O)c1c(C)[nH]c(C(=O)Cn2c(=O)oc3ccccc32)c1C,0.9,-3,1,-1.5,0.71,9
N#Cc1nc(COc2cccc(Cl)c2)oc1NCc1ccncc1,0,100*,0,-2.9,-0.03,100*
O=C(NCCN1CCN(C(=O)c2cccs2)CC1)c1cccs1,0.6,10,0.9,0.46,0.44,43
O=C(CC1(O)C(=O)Nc2cc(Cl)cc(Cl)c21)c1ccncc1 (configuration not stated),.,.,.,-0.21,0.52,.
O=C(Nc1ccccc1)N1CCc2ccccc21,.,.,.,0.61,1,.
CCOC(=O)C1=C(C)NC(C)=C(C(=O)OCC)C1C(=O)O,1,1,1,-0.59,0.32,1
SMILES,CYP2C9 activ,CYP2C19 inh,CYP2C19 activ,Cav32 inh,Pyk2 oligo antag,CYP2C9 inhib
COc1ccccc1CNCc1ccc(OC)c(OC)c1OC,.,.,.,0.21,0.68,.
CCCCCSc1nnc(-c2cc(Br)ccc2N)c(=O)[nH]1,0.4,11,0.9,-5*,1.6,60*
Cc1ccc(C)c(N2CCN(Cc3nnnn3C3CCCCC3)CC2)c1,0.6,56*,0.4,.,-0.43,42
Cn1nc(-c2ccc(Cl)cc2)c2cc(C(=O)N3CCN(c4ccccn4)CC3)sc21,0.4,32,0.7,-1,.,56*
Nn1c(Cc2ccccc2F)nnc1SCn1nnc2ccccc2c1=O,0.7,64*,0.4,1.2,1.6,26
COc1ccc(OCC(=O)NNc2c3ccccc3nc3ccccc23)cc1,2.3*,0,1,-2,-0.5,-134
Cc1cc(-c2cc(C(=O)NCc3ccccc3)on2)nc(NC2CCCC2)n1,.,.,.,-0.11,.,.
CCOC(=O)c1cc2nc(-c3ccco3)cc(C(F)(F)F)n2n1,.,.,.,0.24,-0.6,.
COc1ccc(CCN(C(=O)C(F)(F)F)C(C(=O)NC2CCCC2)c2cccs2)cc1OC (configuration not stated),0.1,85*,0.1,-0.23,-0.76,88*
C#CCCOC(=O)N1C2=NC(C(=O)OC)=C(C(=O)OC)[C@@H]3N(Cc4ccccc4)c4ccccc4[C@]23C[C@H]1C(=O)OC,.,.,.,-3,.,.
Cc1cccc2cc(C#N)c(SCC(=O)N3CCC(C)CC3)nc12,0.4,35,0.6,-1.6,-2.5,59*
N#Cc1c(N)nc(SC2CCCCC2=O)c(C#N)c1-c1ccco1 (configuration not stated),.,.,.,0.26,0.75,.
CC1CCCCN1S(=O)(=O)c1ccc(NC(=O)c2cccs2)cc1 (configuration not stated),0.3,56*,0.4,-1.6,-2.5,74*
COc1cc(NC(=O)c2ccc(-c3ccc(Br)cc3)o2)ccc1NC(=O)C(C)C,0.6,54*,0.5,0.045,-1.1,43
CS(=O)(=O)N(Cc1ccccc1)c1ccc(C(=O)Nc2ccc3c(c2)OCO3)cc1,0.9,-1,1,-0.82,-1.7,6
Oc1ccccc1NCC(O)Cn1ccc2ccccc21 (configuration not stated),0.7,37,0.6,-1.8,1,28
CC1(c2ccc(Cl)cc2Cl)OCC(Cn2ccnc2)O1 (configuration not stated),0.2,99*,0,0.0025,1,83*
CCCN(S(=O)(=O)c1ccc(OCC)cc1)S(=O)(=O)c1cccs1,0.6,30,0.7,0.27,-2,41
O=C(Nc1cccc(F)c1)c1ccc(Br)o1,.,.,.,0.61,.,.
CN1C(=O)COc2ccc(C(=O)c3oc4ccccc4c3-c3cnc4c(c3)COc3ccccc3-4)cc21,.,.,.,-3.2,.,.

# Screens (PubChem BioAssay)
